The panel holds about 83,000 compounds, 20% with a hit somewhere; the sample as a whole holds those more often.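 Results are percent growth after 48 hours of single-concentration exposure. 100 means growth as in untreated cells, lower positive values show inhibition; negative values down to -100 show cell death.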 Calls of active or inactive are those of the source. How the source made its calls: active means growth percent below 10; inactive means the rest.
Columns and labels:
Test in all cases: NCI-60 one-dose screen, 48 h (100 = growth as untreated, 0 = no growth, -100 = all killed)
Conditions in all cases: 10 µM unless noted
DU-145 prostate = tested on: DU-145 prostate
K-562 leukemia = tested on: K-562 leukemia
MALME-3M melanoma = tested on: MALME-3M melanoma
MDA-MB-231 breast = tested on: MDA-MB-231 breast
RXF 393 renal = tested on: RXF 393 renal
SF-268 CNS = tested on: SF-268 CNS
SF-295 CNS = tested on: SF-295 CNS
SF-539 CNS = tested on: SF-539 CNS
UACC-257 melanoma = tested on: UACC-257 melanoma
M14 melanoma = tested on: M14 melanoma
HCT-15 colon = tested on: HCT-15 colon
HT29 colon = tested on: HT29 colon
SNB-75 CNS = tested on: SNB-75 CNS
SNB-19 CNS = tested on: SNB-19 CNS
U251 CNS = tested on: U251 CNS
PC-3 prostate = tested on: PC-3 prostate
SK-MEL-5 melanoma = tested on: SK-MEL-5 melanoma
UACC-62 melanoma = tested on: UACC-62 melanoma
LOX IMVI melanoma = tested on: LOX IMVI melanoma
SK-MEL-28 melanoma = tested on: SK-MEL-28 melanoma

Measured: growth

O=C(CSc1nnc(-c2cc(-c3ccccc3)nc3ccccc23)n1-c1ccccc1)Nc1ccc(C(=O)/C=C/c2ccc(Cl)cc2)cc1
inactive: DU-145 prostate 94.6% | K-562 leukemia 65.8% | MALME-3M melanoma 99.5% | MDA-MB-231 breast 78.5% | RXF 393 renal 103% | SF-268 CNS 94.4% | SF-295 CNS 97.9% | SF-539 CNS 96.7% | UACC-257 melanoma 103% | M14 melanoma 92.6% | HCT-15 colon 73.5% | HT29 colon 76.2% | SNB-75 CNS 97.3% | SNB-19 CNS 101% | U251 CNS 93.9% | PC-3 prostate 81% | SK-MEL-5 melanoma 91.4% | UACC-62 melanoma 67.9% | LOX IMVI melanoma 94.3% | SK-MEL-28 melanoma 99.8%

O=C(CCSc1nnc2n(Cc3ccccc3)c(=O)c3c4c(sc3n12)CCCC4)N1CCN(c2ccccc2)CC1
inactive: DU-145 prostate 111% | K-562 leukemia 113% | MALME-3M melanoma 95.4% | MDA-MB-231 breast 109% | RXF 393 renal 108% | SF-268 CNS 93% | SF-295 CNS 96% | SF-539 CNS 100% | UACC-257 melanoma 101% | M14 melanoma 96.2% | HCT-15 colon 96.9% | HT29 colon 93.7% | SNB-75 CNS 93.5% | SNB-19 CNS 99.8% | U251 CNS 106% | PC-3 prostate 102% | SK-MEL-5 melanoma 99.9% | UACC-62 melanoma 108% | LOX IMVI melanoma 100% | SK-MEL-28 melanoma 87.4%

COc1cc(OC)c(C(=O)C(CN(C)C)CN(C)C)cc1OC
active: K-562 leukemia -42.3% | MALME-3M melanoma -87.8% | MDA-MB-231 breast -59.7% | RXF 393 renal -75% | UACC-257 melanoma 8.98% | M14 melanoma -31.6% | HCT-15 colon -52.4% | HT29 colon 2.66% | LOX IMVI melanoma -68.8%
inactive: DU-145 prostate 87.3% | SF-268 CNS 99.1% | SF-295 CNS 101% | SF-539 CNS 67.7% | SNB-75 CNS 91.4% | SNB-19 CNS 102% | U251 CNS 101% | PC-3 prostate 94.5% | SK-MEL-5 melanoma 101% | UACC-62 melanoma 19.2% | SK-MEL-28 melanoma 21.8%

CN(C)c1ccc(/C=C(\C#N)c2cc3ccccc3[nH]2)cc1
active: SF-295 CNS 8.98% | SF-539 CNS 6.06% | M14 melanoma 9.05% | HT29 colon 5.51%
inactive: DU-145 prostate 24.5% | K-562 leukemia 14% | MALME-3M melanoma 63.9% | MDA-MB-231 breast 31.9% | RXF 393 renal 28.9% | SF-268 CNS 39.8% | UACC-257 melanoma 57.1% | HCT-15 colon 23.6% | SNB-75 CNS 10.9% | SNB-19 CNS 29.5% | U251 CNS 17.4% | PC-3 prostate 28.3% | SK-MEL-5 melanoma 13% | UACC-62 melanoma 30.9% | LOX IMVI melanoma 27.6% | SK-MEL-28 melanoma 54.7%

— PubChem BioAssay (NCI)
